High-throughput results: PubChem BioAssay, National Center for Advancing Translational Sciences (NCATS)
Only some compounds are listed: those with a hit (about 8.1% of all), similar ones and a draw of the others.
ClpP mod: qHTS Assay for Activators of ClpP; actives 1.9% (n = 340,000); Potency, µM (top dose mostly 57.5 µM), without a hit: at the top dose activity change, negative = active; AID 651965, 2013; ATP-dependent Clp protease proteolytic subunit (Bacillus subtilis (strain 168)), P80244; purified B. subtilis ClpP, FRET peptide cleavage, 20 min; active = well fitted falling curve with a large enough effect; inconclusive = small, poorly fitted or top-dose-only effect; inactive = no such curve, though single readings can be large or run the other way; note: the source files actives as falling curves though it sought activators and does not explain the sign; nearly all actives have a fitted effect of over 65% in size
Target sequence (P80244 whole entry, looked up): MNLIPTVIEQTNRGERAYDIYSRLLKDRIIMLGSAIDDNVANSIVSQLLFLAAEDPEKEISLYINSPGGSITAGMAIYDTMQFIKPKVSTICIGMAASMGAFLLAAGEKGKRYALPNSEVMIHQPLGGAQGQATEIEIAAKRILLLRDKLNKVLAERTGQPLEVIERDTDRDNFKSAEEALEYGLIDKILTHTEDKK
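Purified B. subtilis ClpP, 10 microg/mL final in Tris/HCl pH8 with KCl, BSA, glycerol and Tween-20, cleaved an Abz/nitrotyrosine-quenched decapeptide. Fluorescence (ex 320, em 430) was read at 0 and 20 min at room temperature. Delta was normalized to 5.8 microM ADEP and DMSO/no-enzyme controls.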
Sfp PPTase inh: Sfp phosphopantetheinyl transferase inhibition | Q9F4F7 | Biochemical Sfp PPTase activity, qHTS | Potency, µM, for inactives: largest response in the series, negative = inhibition, most hits filed as inhibitors | actives 3.5% (n = 310,000);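 note: the enzyme is Sfp with the accession as filed and its product quenches rhodamine fluorescence; 0% = enzyme reaction without inhibitor and -100% = no enzyme wells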
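Compounds were incubated with enzyme (final 15 nM) for 15 min at room temperature before substrate addition started the reaction. Fluorescence at 525 nm excitation, 598 nm emission was recorded immediately and after 30 minutes.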
RORgamma inh: ROR gamma (mouse) transcription inhibition; actives 5.4% (n = 310,000); P51450; Potency, µM (titrated, usually from 53.6 µM), for the others: at the highest dose activity change, negative = inhibition, hits mostly inhibitors; AID 2551; Drosophila S2 Gal4-RORgamma UAS-luciferase reporter, 20 h; note: % is set by controls: 0 for no effect and ±100 for the full control effect; nearly all actives have a fitted effect of over 60% in size
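Luciferase reporter read in Schneider cells carrying Gal4-RORγ (mouse) and UAS-Photinus luciferase; cells given compound 1 h before 700 uM copper sulfate induction, then incubated 20 h at ambient temperature.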
PINK1 expr mod: modulators of PINK1 expression; Potency, µM (series often up to 76.6 µM), inactives show at the highest dose activation (PINK1 increase), usual class: activators; actives 0.2% (n = 410,000); PINK1 immunofluorescence, high-content cytometry, 24 h; active = well fitted activation curve with a large enough effect; inconclusive = small, poorly fitted or top-dose-only effect; cell line not stated here; note: % of control where 0% means no effect; nearly all actives have a fitted effect of over 65% in size
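Stable cell line, 250 cells/well, 12 h attachment; compounds pinned at 5 concentrations, 24 h; CCCP control. Fixed with nuclear dye, primary antibodies 12 h at 10 degrees C, secondary plus cell stain; laser-scanning cytometer read.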
Gal4-VP16 FLuc: Gal4-VP16 reporter inhibition counter-screen; Drosophila S2 Gal4-VP16 UAS-luciferase, luminescence, 20 h; Potency, µM (series often up to 53.6 µM), for inactives: at the highest dose activity, negative = inhibition, usual class: inhibitors; actives 3.5% (n = 310,000);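 note: Gal4-VP16 expression switched on by copper sulfate through the metallothionein promoter; % is set by controls: 0 for no effect and ±100 for the full control effect; nearly all actives have a fitted effect of over 50% in size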
Epigenetic reg: regulators of epigenetic silencing causing reporter derepression in mouse cells | murine LDR cells, GFP reporter derepression, 30 h | Potency, µM (series often up to 53.9 µM), for the others: at the highest dose GFP activation, hits mostly activators | actives 0.2% (n = 280,000); note: % of control where 0% means no effect; nearly all actives have a fitted effect of over 60% in size
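Readout is the number of GFP-expressing murine LDR cells, counted by cytometry following washing. Cells were treated with compound for 30 h at 37 C; the stably integrated CMV-GFP locus is normally silent.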
Starred values were filed as active, the others as inactive; ? = inconclusive; . = no result shown; [ ] = remark or other dose. Unless noted, calls come from the whole dose curve; as a rule, active = well fitted curve in the direction sought with a large enough effect; inconclusive = small, poorly fitted or top-dose-only effect, or another doubt; inactive = no such curve, though single readings can be large; an effect the other way counts as inactive or inconclusive. Potency is the fitted concentration of half-maximal effect.

SMILES	ClpP mod	Sfp PPTase inh	RORgamma inh	PINK1 expr mod	Gal4-VP16 FLuc	Epigenetic reg
O=C(/C=C/c1ccc([N+](=O)[O-])cc1)c1cccnc1	-2%	18µM*	?	-1%	22µM*	0%
O=C(CCN1CCOCC1)c1ccc2c(c1)OCCO2	-1%	-15%	?	-1%	3.2µM*	1%
Fc1ccccc1-n1ncc2c1ncn1nc(-c3ccccc3Cl)nc21	-5%	.	.	0%	.	0%
COc1ccc(/C=C(\NC(=O)c2ccccc2)C(=O)N/N=C/c2sccc2C)cc1	-15%	11%	11µM*	-1%	22µM*	0%
CCSc1nc2c(c(=O)[nH]c(=O)n2C)n1CC(O)COc1ccccc1C (stereo not drawn)	-1%	?	8%	-6%[38.3 µM]	-14%	4%
COc1cc(NC(=S)NC(C)(C)C)c(OC)cc1Cl	1%	-26%	5µM*	3%	?	0%
CCCn1nnnc1NC(=O)c1cccs1	-1%	-26%	0.89µM*	2%	2.8µM*	-1%
O=C(COc1ccc2ccc(=O)oc2c1)NC1CCCCC1	10µM*	.	.	-2%	.	.
CC(=N\Nc1ccc(Cl)cc1)/C(=N/O)C(=O)Nc1ccccc1	-1%	4%	?	11%	-5%	-1%
CCSc1cc(C)nc2c(-c3ccccc3)c(C)nn12	4%	13%	0%	-5%[38.3 µM]	19%	1%
CCCCCC(=O)N1c2ccccc2C(C)(c2ccccc2)CC1(C)C (stereo not drawn)	-1%	.	.	2%	.	-5%
O=C(NCc1ccccc1)NCc1cccs1	.	15%	17%	-1%	4%	-1%
CN(C(=S)Nc1ccc(Oc2ccccc2)cc1)C1CCCCC1	.	1%	-42%[10 µM]	?	?	-1%
Clc1ccc(OCc2nc(-c3ccccn3)n[nH]2)cc1	-2%	2%	-1%	?	-9%	0%
COc1ccc(C2CC(c3ccccc3)=NN2S(=O)(=O)c2ccccc2)cc1 (stereo not drawn)	-2%	4%	?	6%	4.5µM*	?
Cc1ccc(CN2CCN(Cc3ccco3)CC2)cc1	1%	?	-13%	0%	-4%	.
CN1/C(=C\C=C(/C#N)C(=O)Nc2ccc(Cl)cc2)C(C)(C)c2ccccc21	0%	18%	-3%[10 µM]	?	-21%	22µM*
COC(=O)c1ccc(C2c3c(oc4ccccc4c3=O)C(=O)N2CCCN2CCOCC2)cc1 (stereo not drawn)	-2%	25µM*	?	3%	-4%	1%
S=C(NCc1ccc(Cl)cc1)Nc1ccccc1	.	0%	2.2µM*	4%	3.5µM*	-1%
Cc1ccccc1C(=O)Nc1nnc(-c2ccc(F)cc2)o1	-1%	21%	1.3µM*	1%	0.45µM*	0%
COc1cccc(Nc2ccc(Nc3cccc(OC)c3)nn2)c1	-5%	-6%	11µM*	5%	-26%	0%
O=C(COc1ccccc1)N1c2ccccc2Sc2ccccc21	16µM*	-3%	?	8%	0%	-1%
C/C(CCc1ccccc1)=N\NC(=O)c1ccccc1[N+](=O)[O-]	-1%	2%	-16%	2%	-4%	-1%
O=C(Nc1nnc2n1CCS2)c1ccccc1	0%	.	.	1%	.	-1%
COc1ccc(-c2noc(CSc3nc(N)cc(=O)[nH]3)n2)cc1OC	-3%	.	.	1%	.	-1%
COc1ccc(O)c(C(=O)c2cnn(C(=O)c3cccc(N(C)C)c3)c2)c1	22µM*	.	.	5%	.	.
Cc1cc(C)c(C#N)c(N2CCCC2)n1	3.5µM*	-3%	1%	4%[38.3 µM]	-4%	-1%
O=C(Cn1ccn(-c2ccc(F)c(F)c2)c(=O)c1=O)NCc1ccccc1	1%	.	.	1%	.	13%
CC1=CC(=Nc2c(C)n(C)n(-c3ccccc3)c2=O)C=CC1=O	.	8.9µM*	-5%	.	-14%	13%
